From PubChem
In the library only some 3.4% were active in any assay of this set; here they are far more common.
FBW7 activator: activators of human E3 ligase FBW7; Q969H0; normalized activity (activation), % at 26.1 µM; AlphaScreen FBW7–phospho-cyclin E peptide binding, activator screen; 650,000 tested, 0.13% active; AID 1259310; in the data active = normalized activity above about 1.9%;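 note: purified mutant Fbw7 with reduced substrate affinity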
GPR151 activ: human GPR151 activation. 650,000 tested, 1% active. activation, % at 11.2 µM. PathHunter beta-arrestin GPR151 cells, luminescence. Q8TDV0. AID 1508602; in the data active = activation above about 4.9%;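 note: 0% = median of compound wells and 100% = cells with positive control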
Target sequence (Q8TDV0 whole entry, looked up): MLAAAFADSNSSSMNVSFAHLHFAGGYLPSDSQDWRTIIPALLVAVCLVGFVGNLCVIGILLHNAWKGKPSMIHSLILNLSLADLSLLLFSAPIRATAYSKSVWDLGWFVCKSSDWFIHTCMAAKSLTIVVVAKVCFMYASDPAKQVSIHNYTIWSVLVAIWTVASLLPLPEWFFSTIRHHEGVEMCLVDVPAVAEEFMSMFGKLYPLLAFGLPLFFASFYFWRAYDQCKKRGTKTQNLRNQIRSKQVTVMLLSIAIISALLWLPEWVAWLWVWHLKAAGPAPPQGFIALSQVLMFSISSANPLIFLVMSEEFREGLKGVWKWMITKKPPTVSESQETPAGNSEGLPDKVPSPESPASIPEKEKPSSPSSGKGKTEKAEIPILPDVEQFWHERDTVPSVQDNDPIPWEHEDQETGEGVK
MITF primary: human MITF inhibition, primary screen; O75030; AlphaScreen MITF homodimerization, bead proximity signal; inhibition, % at 2.6 µM; 650,000 tested, 0.91% active; in the data active = inhibition above about 50%;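 note: 0% = vehicle wells with protein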
TEAD-YAP block: TEAD-YAP interaction inhibition | AID 1259422 | inhibition, % at 9.12 µM | 640,000 tested, 1.4% active | HEK-TIYL cells, TEAD-Gal4/YAP UAS-luciferase luminescence; in the data active = inhibition above about 32%;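 note: 0% = median of test compound wells and 100% = reference inhibitor wells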
* hit, by the source's call.

SMILES | FBW7 activator | GPR151 activ | MITF primary | TEAD-YAP block
O=C1c2ccc([N+](=O)[O-])cc2C(=O)N1c1ccc(I)cc1 | 2.2* | -1.2 | 6.7 | 3.9
Cc1cc(C(=O)O)ccc1N/C=C/C(=O)c1cccs1 | -0.1 | -3.9 | 9.4 | 46.5*
C/C(CC(=O)Nc1ccccc1C)=N\NC(=O)C(=O)Nc1ccccc1C | 2.0* | 1.0 | -9.9 | -19.8
S=C(NCc1ccco1)N1CCN(Cc2ccccc2)CC1 | -0.1 | 0.5 | 0.7 | -5.3
COc1ccc(/C=N/NC(=O)CNC(=O)c2cccc(Br)c2)cc1 | -0.1 | -0.3 | -0.4 | 4.4
CN(C)c1ccc(C2Nc3ccccc3C(c3ccccc3)(c3ccccc3)O2)cc1 (stereo not drawn) | -0.2 | -0.8 | 7.4 | -1.2
O=C(c1ccc2c(=O)n(Cc3cccc(Br)c3)c(=S)[nH]c2c1)N1CCc2ccccc2C1 | -0.1 | 0.7 | 2.8 | -8.9
CC(C)(C)c1ccc(-c2nc(-c3c(F)cccc3F)no2)cc1 | 0.1 | 1.3 | -7.6 | 68.5*
COc1ccccc1NC(=O)N1CCC(c2nc3ccc(Cl)cc3[nH]2)CC1 | -0.1 | -0.5 | -3.4 | 80.2*
CCOc1ccccc1C1C=C(c2ccc(OC)cc2)Nc2ncnn21 (stereo not drawn) | -0.1 | 1.0 | 3.9 | 55.9*
Cc1nn(C2CCS(=O)(=O)C2)c(Cl)c1/C=C/c1nc2ccccc2s1 (stereo not drawn) | -0.1 | -4.8 | -11.1 | 94.7*
Cc1ccc(C(=O)Nc2ccc(O)c(C)c2)cc1 | -0.1 | -4.8 | -4.5 | 93.2*
O=[N+]([O-])c1ccc(NC(c2ccccn2)c2ccc3cccnc3c2O)cc1 (stereo not drawn) | -1.1 | 0.8 | 18.4 | 86.8*
COc1cc([N+](=O)[O-])ccc1NC(=O)C1CCCO1 (stereo not drawn) | 0.4 | -1.6 | -0.2 | 0.9
COC(=O)C1=C(C)NC2=C(C(=O)CC(c3cccs3)C2)C1c1cc(OC)c(Br)cc1OC (stereo not drawn) | 0.0 | 1.0 | -2.7 | 60.2*
Cc1ccn2c(/C(=C3/N=C(c4ccccc4)OC3=O)N(C)C)cnc2c1 | 0.0 | 0.1 | 9.4 | 34.2*
COc1ccc(-n2nc(C(=O)Nc3ccc(Oc4ccccc4)cc3)c3ccccc3c2=O)c(OC)c1 | 0.6 | -1.6 | 20.3 | 0.2
COc1cc(Nc2nc(NC3CC3)c3ncn(C4CCCCC4)c3n2)cc(OC)c1OC | -0.1 | 2.0 | -6.2 | -7.4
CCOc1cc(C(Nc2ccccn2)c2ccc3cccnc3c2O)ccc1O (stereo not drawn) | -1.1 | 0.2 | 49.9 | -6.6
COc1ccc(CN2CCOc3ccc(CN4C[C@@H](C)O[C@@H](C)C4)cc3C2)cc1OC | -0.8 | 2.5 | 12.1 | 9.3
CCOc1ccc2nc(NC3=NCN(CCCN4CCOCC4)CN3)nc(C)c2c1 | -0.1 | 2.3 | 1.5 | -5.8
CC(C)[C@@H](CO)Nc1ccc2ncc(-c3cccc(O)c3)n2n1 | 0.2 | -0.6 | 17.7 | 38.5*
CCOC(=O)c1c(C)n(C)c2ccc(OCC(O)CN(CC)CC)cc12 (stereo not drawn) | 0.1 | 3.5 | -2.6 | 4.2
COc1ccc(CCNc2nc(SCC(=O)N3CCN(c4ccccc4OC)CC3)nc3ccccc23)cc1OC | 0.9 | -0.9 | -0.8 | 34.4*
COc1ccc(OC)c(CN2C(=O)NC(=O)/C(=C\c3ccco3)C2=O)c1 | -0.9 | 3.2 | 56.8* | -1.2
SMILES | FBW7 activator | GPR151 activ | MITF primary | TEAD-YAP block
CCOC(=O)C1=C(C)NC(=O)NC1c1cc(Br)c(OCc2ccccc2)c(OC)c1 (stereo not drawn) | 0.4 | 1.2 | 22.1 | -4.5
CCOc1ccc2nc(NC(=O)NC(=O)C(F)(F)F)sc2c1 | 0.0 | -1.6 | -3.7 | 62.7*
O=C(CSc1nnc2ccc(-c3cccnc3)nn12)N1CCCc2ccccc21 | 1.9* | -0.9 | 7.8 | 0.1
O=C(CCC(=O)n1ncc2ccccc21)NC1CCCCCC1 | 0.1 | -0.7 | 4.2 | -0.9
Oc1c(C(Nc2ccc(Cl)cc2)c2ccccn2)ccc2cccnc12 (stereo not drawn) | -1.7 | -0.2 | 68.7* | 15.9
CCOc1ccc(C(=O)Nc2cccc(C)n2)cc1 | 0.0 | -9.2 | 9.3 | 43.0*
Cc1c(Cl)cccc1NC(=O)c1ccc(N(C)S(=O)(=O)c2ccccc2)cc1 | 0.0 | -0.1 | 2.8 | 13.9
CC(C)(CO)NCC(O)COCc1ccc(Cl)cc1 (stereo not drawn) | 0.6 | -0.3 | -4.6 | 7.0
O=C(NCCCn1ccnc1)C(=O)NCC1OCCN1S(=O)(=O)c1ccccc1 (stereo not drawn) | -0.1 | 0.0 | 49.2 | -1.5
O=C(Nc1nc(-c2c[nH]c3ccccc23)cs1)C1CCCC1 | 0.1 | -1.4 | -0.8 | -56.2
Cc1ccc(S(=O)(=O)N2CCCCC2CCNC(=O)C(=O)NCc2cccnc2)cc1 (stereo not drawn) | 0.6 | -0.5 | 2.2 | 36.3*
Cc1cc(N2CCCC2)c(C)cc1/C=C\[N+](=O)[O-] | -0.2 | 1.2 | -3.2 | 53.8*
O=C(NCc1ccco1)c1ccc(Br)cc1 | 0.4 | 1.5 | 14.2 | 2.2
Cc1c(C(=O)OC2CCCC2)[nH]c2c1C(=O)CC(c1ccco1)C2 (stereo not drawn) | 0.7 | 3.5 | 5.5 | 55.1*
CC(C)(C)OC(=O)NC(CCNC=C1C(=O)OC(C)(C)OC1=O)C(=O)O (stereo not drawn) | 0.0 | -0.9 | 70.6* | 8.5
CN(C)c1cccc(Nc2nc(NCc3ccccc3)c3[nH]cnc3n2)c1 | 2.4* | -0.1 | 15.4 | 1.3
COCCNc1nc(SCC(=O)N2CCC(C)CC2)nc2ccccc12 | 0.1 | -1.7 | -9.1 | -6.2
Cc1cc(S(=O)(=O)NCCc2ccc(S(N)(=O)=O)cc2)ccc1Br | 0.0 | -0.3 | 13.6 | 0.0
CC(C)n1cnc2c(NCc3cccnc3)nc(Nc3nccc4ccccc34)nc21 | -0.1 | 0.5 | 6.4 | 31.9*
O=C(O)c1ccc(N2C(=O)c3ccc(Oc4ccc([N+](=O)[O-])cc4)cc3C2=O)cc1[N+](=O)[O-] | 2.5* | -0.3 | -9.7 | 2.9
S=c1[nH]ncn1/N=C/c1ccc(N2CCOCC2)cc1 | 1.3 | -2.1 | 16.5 | 72.8*
C/C=C/c1ccc(OCCNC)c(OC)c1 | 0.0 | -1.6 | 41.7 | 7.5
CC(C)n1cnc2c(Nc3ccc4c(c3)OCO4)nc(Nc3nccc4ccccc34)nc21 | 0.0 | -1.1 | 5.2 | 36.2*
CC(C)C(=O)OCCN1C(=O)c2cccc3c(N4CCCCC4)ccc(c23)C1=O | -0.1 | 1.8 | -2.4 | -2.6
NC(=S)N/N=C/c1cccc(O)c1O | -1.4 | 1.4 | 106.1* | -9.1
SMILES | FBW7 activator | GPR151 activ | MITF primary | TEAD-YAP block
O=C(Nc1cc2ccccc2oc1=O)c1ccc(Br)cc1 | -0.1 | -0.2 | -12.7 | -25.9
CN1CCN(c2ccc(-c3nc(NCc4ccccc4)c4ncn(-c5ccsc5)c4n3)cc2)CC1 | -0.2 | 0.0 | 4.7 | 3.5
CC(C)(C)c1ccc(C(=O)NCCOc2ccccc2F)cc1 | 0.5 | -0.9 | 3.9 | 59.3*
COc1ccc2nc(C)cc(Nc3ccc(N4CCN(C)CC4)cc3)c2c1 | 0.0 | -1.4 | 4.4 | 77.4*
CCc1ccc(/C=N\NC(=O)C2CC(=O)N(c3ccc(OC)cc3)C2)cc1 (stereo not drawn) | -0.1 | 1.3 | -16.0 | 47.5*
COc1ccc(C2=CC(c3ccc(C)cc3)n3ncnc3N2)cc1OC (stereo not drawn) | 0.0 | 1.2 | 3.0 | -68.1
Cc1cc(NC(=O)Cn2c3c(c4ccccc42)CCC3)no1 | 0.3 | 1.7 | 11.3 | 57.4*
CCCCOc1ccc(C(=O)N/C(=C/c2ccccc2)C(=O)NCCO)cc1 | -0.1 | 0.1 | 7.4 | 4.7
